Bioassay records deposited in PubChem BioAssay by National Center for Advancing Translational Sciences (NCATS).
Most compounds without a hit are left out; they make up all but 12% or so of the library.
Sfp inh – blocks B. subtilis Sfp PPTase activity; Q9F4F7; Biochemical Sfp PPTase activity, qHTS; Potency, µM, for inactives: largest response in the series, negative = inhibition, most hits filed as inhibitors; actives 3.5% (n = 310,000);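 further: the enzyme is Sfp with the accession as filed and its product quenches rhodamine fluorescence; 0% = enzyme reaction without inhibitor and -100% = no enzyme wells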
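After 15 min at room temperature with compound, 15 nM Sfp received 5 uM rhodamine-CoA plus 12.5 uM BHQ-2-ybbR (50 mM Hepes pH 7.6, 10 mM MgCl2). Rate came from the fluorescence difference over 30 min, ex 525/em 598 nm.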
HP1b binding inh – inhibitors of HP1-beta chromodomain binding to methylated histone tails. Potency, µM (doses to about 114 µM), for inactives: at the highest dose activity change, negative = inhibition, actives largely listed as inhibitors. actives 0.56% (n = 390,000). AlphaScreen HP1-beta / biotin-H3K9me3 peptide binding; further: nearly all actives have a fitted effect of over 70% in size
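Compound inhibition of the preformed complex between 50 nM HP1-beta and 50 nM biotinylated H3K9me3 peptide was read by AlphaScreen. Buffer was PBS pH 7.4 with 0.01% Tween-20. Incubations ran 30 min at room temperature, with 10 ug/mL donor/acceptor beads.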
G9a block – G9a (human) methyltransferase inhibition; Q96KQ7; G9a H3K9 monomethylation, AlphaScreen, 2 h; Potency, µM (highest dose often 102 µM), without a hit: top-dose activity, negative = inhibition, hits mostly inhibitors; actives 8.8% (n = 350,000); AID 504332; further: on the % scale 0 is the no-effect control and ±100 the full control effect; nearly all actives have a fitted effect of over 75% in size
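Step 1: enzyme (final 20 nM) with compound, 15 min RT. Step 2: substrate peptide 500 nM and SAM 20 uM, 2 h RT. Step 3: anti-H3K9me1 antibody and AlphaScreen beads, 10 min, then plate read.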
L3MBTL1 inh – blocks human L3MBTL1; AlphaScreen L3MBTL1–H3K9me1 peptide binding; Potency, µM (titrated, usually from 57.1 µM), inactives show at the top dose activity, negative = inhibition, usual class: inhibitors; actives 0.66% (n = 230,000); AID 485360; further: on the % scale 0 is the no-effect control and ±100 the full control effect; nearly all actives have a fitted effect of over 60% in size
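First, the protein-peptide complex forms for 30 min at room temperature (L3MBTL1 50 nM, biotinylated H3K9me1 peptide 75 nM). Next, compounds are pin-transferred and incubated 30 min. Finally, AlphaScreen beads are added and read after 30 min.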
JMJD2A Tudor – inhibitors of human JMJD2A Tudor domain; O75164; AlphaScreen JMJD2A-Tudor / H3K4me3 peptide binding; Potency, µM (top dose mostly 114 µM), for inactives: at the highest dose activity change, negative = inhibition, most hits filed as inhibitors; actives 4.4% (n = 390,000); AID 504339; further: on the % scale 0 is the no-effect control and ±100 the full control effect; nearly all actives have a fitted effect of over 50% in size
BAZ2B inh – BAZ2B (human) inhibition | Potency, µM (top dose mostly 114 µM), without a hit: at the top dose activity change, negative = inhibition, most hits filed as inhibitors | AlphaScreen BAZ2B-H3K14Ac peptide displacement | actives 4.4% (n = 360,000) | AID 504333; further: on the % scale 0 is the no-effect control and ±100 the full control effect; nearly all actives have a fitted effect of over 60% in size
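AlphaScreen displacement of biotin-H3(5-23)K14Ac peptide (50 nM final) from BAZ2B (50 nM final) in PBS pH 7.4, 0.01% Tween-20; complex preformed 30 min RT, then compounds (top 110 uM) 30 min RT, beads 20 min dark.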
The depositor's hits bear a star; ? = inconclusive; nt = no result shown; [ ] = another dose, or the depositor's remark. The call rests on the fitted dose curve; in most records, active means well fitted curve in the direction sought with a large enough effect; inconclusive means small, poorly fitted or top-dose-only effect, or another doubt; inactive means no such curve, though single readings can be large; an effect the other way counts as inactive or inconclusive. Potency means the concentration at half of the fitted maximal effect.

SMILES	Sfp inh	HP1b binding inh	G9a block	L3MBTL1 inh	JMJD2A Tudor	BAZ2B inh
CN1C(=O)C(CC(=O)Nc2ccc(Cl)cc2)N(Cc2ccco2)C1=S (stereo not given)	18µM*	13%	45µM*	-3%	-32%	?
Cc1cc(/C=C2\NC(=O)NC2=O)c(C)n1-c1ccc(N2CCOCC2)cc1	0%	-36%	nt	25%	?	-33%
Cc1cccc(N2C(=O)CSC23C(=O)N(CC(=O)NCc2ccccc2Cl)c2ccccc23)c1 (stereo not given)	nt	24%	-8%[59 µM]	nt	-13%	1%[57.1 µM]
CN(C)Cc1c(O)ccc2ccccc12	6%	36%	7.9µM*	-4%	5%[11.4 µM]	-18%
COC(=O)c1cnc(N2CCN(c3ccccc3F)CC2)c2ccccc12	nt	117%[57 µM]	78%[59 µM]	nt	90%	37%
N#Cc1nc(Nc2cc(F)cc(F)c2)nc(NC2CCCC2)n1	nt	nt	nt	nt	-12%	nt
CCOc1ccccc1CN1CCNC(=O)C1CC(=O)NC1CCCCC1 (stereo not given)	6%	40%	-5%[0.0925 µM]	nt	-27%	-18%
COc1ccc(S(=O)(=O)Nc2ccc(-n3cnnn3)cc2)cc1Br	nt	26%	56µM*	11%	-6%	-6%
CCCCCn1c(=O)c2c(nc3n2CCN3c2ccc(Br)cc2)n(C)c1=O	nt	18%	?	nt	-33%	?
CC(OC(=O)/C=C/c1ccco1)C(=O)Nc1cccc([N+](=O)[O-])c1 (stereo not given)	?	?	?	-9%	-29%	?
N#CC1=C(N)OC2=C(C(=O)CC(c3ccco3)C2)C1c1ccc(OCc2c(F)cccc2Cl)cc1 (stereo not given)	-25%	-15%	-8%[0.501 µM]	-22%	?	71µM*
Cn1c(SCc2ccccc2F)nnc1-c1ccccn1	-17%	32%	-7%	-15%[11.4 µM]	-5%	56µM*
CCC(=O)N(CCc1ccc(S(N)(=O)=O)cc1)C1CC(=O)N(c2ccc(OC)cc2)C1=O (stereo not given)	3%	23%	56µM*	0%	-7%	-5%
CSC1=NC(C)(C)C=C(/C=C/c2c(Cl)cccc2Cl)N1	-3%	37%	40µM*	18%	-14%	-30%
COc1ccc(-n2nc(C(=O)NCC(=O)N3CCN(c4ccccc4)CC3)c3ccccc3c2=O)cc1OC	26%	65%	45µM*	nt	-13%	2%
O=C1CC(=O)N(Cc2ccco2)C(=O)N1	50µM*	-79%	?	3.2µM*	4.5µM*	40µM*
COc1ccc(Cl)cc1NC(=O)CCn1nc(C)cc1C	nt	10%	-2%[59 µM]	nt	?	71µM*
O=C(COC(=O)c1ccc(Cl)cc1O)Nc1cccnc1Cl	13%	12%	50µM*	-2%	-6%	0%
CN(C)S(=O)(=O)c1ccc(Cl)c(NC(=O)CN2C(=O)NC(C)(C3CC3)C2=O)c1 (stereo not given)	9%	32%	20%	nt	1%	-1%
Cc1cnn(C(=O)c2cc(-c3ccccn3)nc3ccc(Cl)cc23)c1	-29%	13%	?	-3%	-15%	56µM*
c1cncc(CNCc2ccco2)c1	-26%	7%	?	nt	-14%	71µM*
CC(C)(C)C1CCC(=NNC(=O)C(=O)NCc2ccco2)CC1 (stereo not given)	3%	25%	20µM*	-7%	-15%	?
COc1ccc(N2CCN(c3csc4ccccc4c3=O)CC2)cc1	nt	-5%[57 µM]	?	nt	40µM*	40µM*
Cc1ccc(NS(=O)(=O)c2ccc3c(c2)CCN(C(=O)C(F)(F)F)C3)cc1C	nt	nt	nt	nt	-14%	nt
COc1ccc(-c2nc(CCl)cs2)cc1	5%	90%	25µM*	7%	27%	6%
SMILES	Sfp inh	HP1b binding inh	G9a block	L3MBTL1 inh	JMJD2A Tudor	BAZ2B inh
NC(N)=NCCC[C@H](N)C(=O)NCC(=O)N[C@@H](CC(=O)O)C(=O)N[C@@H](CO)C(=O)O	0%	nt	nt	nt	nt	nt
CCCN(CCC)C[C@@H]1CCCCN1CCNC(=O)N1c2ccccc2C(=O)Nc2cccnc21	-4%	nt	nt	nt	nt	nt
CC(=O)Nc1nc(N)n(-c2ccccc2)n1	12%	5%	-16%[59 µM]	nt	-34%	?
Cc1sc2ccccc2[n+]1CC(=O)O	2µM*	52%	?	-6%	?	-10%
Cc1ccc(S(=O)(=O)CCC(=O)N(Cc2nnc(-c3ccc(Cl)cc3)o2)C2CC2)cc1	nt	27%	?	2%	-13%	-1%
O=C(COc1cc(Cl)c(Cl)cc1Cl)Nc1ccncc1	0%	-10%	16%[12.7 µM]	-5%	89µM*	9%
CCOC(=O)c1oc2cccc(OCC(O)CNC(C)C)c2c1C (stereo not given)	28µM*	5%	?	nt	-13%	-24%
Cc1ccc(/C=N/N(C)S(=O)(=O)c2ccc(C)cc2)cc1	5%	36%	53%	nt	5%	53%
CCCN1CNc2c(c(=O)[nH]c(=S)n2CCc2ccc(C)cc2)C1	nt	42%	nt	nt	-2%	nt
CCOc1ccc(CNC(=O)C(CC)n2nc(C)n3c(cc4occc43)c2=O)cc1OC (stereo not given)	11%	31%	50µM*	-9%	-7%	-6%
CNCCCOc1ccc(C(C)(C)c2ccccc2)cc1	56µM*	nt	7.9µM*	nt	nt	79µM*
COc1ccc(C)cc1NC(=O)c1ccc(=O)n(Cc2ccccc2)c1	nt	20%	-2%[59 µM]	nt	-2%	-1%
CC(C)(C)c1ccc(OCC(=O)Nc2ccc3c4c(cccc24)C(=O)NC3=O)cc1	10%	8%	nt	2%	79µM*	-5%
Cc1ccc(C(=O)Nc2ccccc2C(=O)N2CCN(c3ccccc3)CC2)cc1	-2%	12%	-11%	nt	-34%	4%
CCC(CC(C)(C)O)C(=O)NNC(=S)Nc1ccccc1 (stereo not given)	7%	20%	-15%	-8%	-1%	0%
Cc1[nH]c2ccc(-c3n[nH]c(=S)n3C)cc2c1C	-13%	?	4µM*	-8%	4.5µM*	?
Cc1ccc(NS(=O)(=O)c2cc(C(=O)NCc3ccncc3)ccc2C)cc1	7%	28%	1%	nt	1%	-14%
O=C(C1=C(O)C(=O)N(CCN2CCOCC2)C1c1ccc(Cl)cc1)c1cc2ccccc2o1 (stereo not given)	17%	8%[57 µM]	-1%[0.0925 µM]	nt	-28%	-14%
Cc1ccc(NC(=O)c2csc(-c3ccccc3)c2C)cc1	7%	17%	9%[59 µM]	9%	-14%	0%
O=S1(=O)C=C(Sc2nnc(-c3ccccc3)o2)c2ccccc21	16µM*	7%	54%[59 µM]	0%	-12%	13%
COCCN(CCOC)C(=O)CSc1ccc(S(=O)(=O)N2CCN(C)CC2)cn1	nt	54%	0%[12.7 µM]	3%	5%	-8%
COc1ccc(N2CCN(C(=O)Nc3ccccc3Cl)CC2)cc1	-5%	1%	?	-13%	-22%	-16%
CCn1c2ccccc2c2cc(NC(=O)CSc3nccc(=O)[nH]3)ccc21	13%	7%	35µM*	-12%	-27%	-37%
Nc1ccc(N2CCN(C(=O)c3ccco3)CC2)cc1	-19%	-7%	20µM*	-7%	?	?
